PubChem BioAssay (Tox21)
Where “and” joins values, the source holds several entries; their conditions need not be identical. Equal entries are not always repeated. Inconclusive results are not listed. Entries that show only a call come without a potency. Where a structure was tested more than once in an assay, its records may differ in their call. Calls of active or inactive are those of the source. Unless noted, calls follow the shape of the dose curve; as a rule, active = well fitted curve in the direction sought with a large enough effect in the repeat runs; inconclusive = weak or mixed curves; inactive = no such curve, though single readings can be large; an effect the other way counts as inactive or inconclusive.

Key:
[1] = qHTS assay for small molecules that induce genotoxicity in human embryonic kidney cells expressing luciferase-tagged ATAD5 (AID 651632); details: HEK293T ATAD5-luciferase induction, 16 h; series mostly up to 83.3 µM; also: nearly all actives have a fitted effect of over 15% in size; also: potency is read from the fitted curve at half-maximal effect
Method in brief: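 Genotoxicity read-out via ATAD5-luciferase: HEK293T cells, 16 hr compound incubation at 37C, Amplite detection.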

[2] = qHTS assay for small molecules that induce genotoxicity in human embryonic kidney cells expressing luciferase-tagged ATAD5 - cell viability (AID 651634; calls by dose curve; also: nearly all actives have a fitted effect of over 25% in size); details: HEK293T ATAD5-luc cells viability, CellTiter-Fluor, 15.5 h; series mostly up to 83.3 µM
Method in brief: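 Live-cell protease activity (CellTiter-Fluor, fluorescence) indicates viability. HEK293T cells with luciferase-tagged ATAD5; 15.5 hr compound treatment at 37C.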

[3] = qHTS assay for small molecule disruptors of the mitochondrial membrane potential - cell viability (AID 720634; calls by dose curve;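 also: human HepG2 liver cancer cells; nearly all actives have a fitted effect of over 20% in size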); details: HepG2 viability, ATP luminescence (CellTiter-Glo), 1 h; series mostly up to 83.2 µM
Method in brief: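 Human hepatoma HepG2 cells were treated for 1 hr with test chemicals, then given m-MPI dye and CellTiter-Glo. Cell viability reflects luminescence proportional to cellular ATP.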

[4] = qHTS assay for small molecule disruptors of the mitochondrial membrane potential (AID 720635); details: HepG2 mitochondrial membrane potential, Mito-MPS dye ratio; series mostly up to 83.2 µM; also: potency is read from the fitted curve at half-maximal effect
Method in brief: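 HepG2 cells (2,000/well) attached overnight at 37C, then took compound for 1 hr at 37C, 5% CO2. Mito-MPS dye was added for 30 min; fluorescence was read at 490/535 nm (monomers) and 540/590 nm (aggregates).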

[5] = qHTS assay to test for compound auto fluorescence at 590 nm (red) in HepG2 cells (AID 720674); details: HepG2 autofluorescence, red 540/590 nm, 1 h; series mostly up to 91.3 µM
Method in brief: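 Intrinsic compound fluorescence in the red window (Ex/Em 540/590 nm) is measured in attached HepG2 cells exposed for 1 hr, DMSO vehicle as baseline, benchmarked to Rose Bengal sodium.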

[6] = qHTS assay to test for compound auto fluorescence at 535 nm (green) in HepG2 cells (AID 720675); details: green autofluorescence 485/535 nm, 1 h; series mostly up to 91.3 µM
[7] = qHTS assay to test for compound auto fluorescence at 460 nm (blue) in HEK293 cells (AID 720678); details: blue autofluorescence 405/460 nm; series mostly up to 91.3 µM
Method in brief: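 Measured: blue fluorescence (Ex 405/Em 460 nm) of compound-treated HEK293 cells, incubated overnight at 37C with 5% CO2 and scaled to triamterene equivalents.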

[8] = qHTS assay to test for compound auto fluorescence at 590 nm (red) in HEK293 cells (AID 720679); details: red autofluorescence 540/590 nm; series mostly up to 91.3 µM
Method in brief: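 Using HEK293 cells at 2,000 per well, the screen added 23 nL of each compound after cell attachment and incubated overnight (37C, 5% CO2). The plate reader then captured red-label fluorescence, Ex/Em 540/590nm.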

[9] = qHTS assay for small molecule agonists of the p53 signaling pathway - cell viability (AID 651633; calls by dose curve; also: nearly all actives have a fitted effect of over 30% in size; also: potency is read from the fitted curve at half-maximal effect); details: p53RE-bla HCT-116 viability, ATP luminescence, 16 h; series mostly up to 83.3 µM
Method in brief: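 p53RE-bla cells, seeded at 4,000 per well and rested 5 h at 37 C/5% CO2, received compounds in DMSO for 16 h at 37 C. CellTiter-Glo was then added, and luminescence was read after 30 min at room temperature to gauge cytotoxicity.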

[10] = qHTS assay for small molecule agonists of the p53 signaling pathway (AID 651631; calls by dose curve; also: nearly all actives have a fitted effect of over 15% in size); details: HCT-116 p53RE-bla reporter, beta-lactamase FRET ratio, 16 h; series mostly up to 73.3 µM
Method in brief: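 Testing took place in human colorectal HCT-116 cells with stable p53RE-driven beta-lactamase. After 16 h of compound exposure at 37 °C, a FRET substrate was added and fluorescence recorded 2 h later.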

In the case of `O=C(c1ccccc1)c1ccccc1O`, the Potency [1] is reported as “inactive”, the Potency [2] is reported as “inactive” and the Potency [3] is reported as “inactive”. For the same molecule, the Potency [4] was “inactive and 61.1 µM (active)”, the Potency [5] was “inactive” and the Potency [6] was “inactive”. The outcome [7] was “inactive” and the Potency [8] was “inactive”.
In the case of `COC(=O)Nc1nc2ccc(S(=O)c3ccccc3)cc2[nH]1` (stereo not drawn), the Potency [1] is reported as “inactive”, the Potency [9] is reported as “inactive” and the Potency [2] is reported as “inactive”. For the same molecule, the Potency [3] was “inactive”, the Potency [4] was “inactive” and the Potency [5] was “inactive”. The Potency [6] was “inactive”, the outcome [7] was “inactive” and the Potency [8] was “inactive”.
For `C/C=C/C(=O)O`, the Potency [1] was “inactive”, the Potency [2] was “inactive” and the Potency [5] was “inactive”. For the same molecule, the Potency [6] was “inactive”, the outcome [7] was “inactive” and the Potency [8] was “inactive”.
With `CN(C)C(=N)N=C(N)N` the Potency [9] was “inactive”, the Potency [2] was “inactive” and the Potency [3] was “inactive”. The Potency [4] was “inactive”, the Potency [5] was “inactive” and the Potency [6] was “inactive”. For the same molecule, the outcome [7] was “inactive” and the Potency [8] was “inactive”.
In the case of `NC=O`, the Potency [1] is reported as “inactive”, the Potency [2] is reported as “inactive” and the Potency [3] is reported as “inactive”. The Potency [4] was “inactive”, the Potency [5] was “inactive” and the Potency [6] was “inactive”. The outcome [7] was “inactive” and the Potency [8] was “inactive”.
In the case of `CC1=CC2C3CC(C=C3C)C2C1` (stereo not drawn), the Potency [1] is reported as “inactive”, the Potency [9] is reported as “inactive” and the Potency [2] is reported as “inactive”. For the same molecule, the Potency [3] was “inactive”, the Potency [4] was “inactive” and the Potency [5] was “inactive”. For the same molecule, the Potency [6] was “inactive”, the outcome [7] was “inactive” and the Potency [8] was “inactive”.
With `c1cc(N(CC2CO2)CC2CO2)ccc1OCC1CO1` (stereo not drawn) the Potency [1] was 13.7 µM (active) and 17.2 µM (active), the Potency [9] was 68.7 µM (active) and the Potency [3] was “inactive”. For the same molecule, the Potency [4] was “inactive”, the Potency [5] was “inactive” and the Potency [6] was “inactive”. The outcome [7] was “inactive” and the Potency [8] was “inactive”.
For `Clc1nc(Cl)c(Cl)c(Cl)c1Cl`, the Potency [1] was “inactive”, the Potency [9] was “inactive” and the Potency [2] was “inactive”. For the same molecule, the Potency [3] was “inactive”, the Potency [5] was “inactive” and the Potency [6] was “inactive”. For the same molecule, the outcome [7] was “inactive” and the Potency [8] was “inactive”.
With `O=P(O)(O)O` the Potency [2] was “inactive”, the Potency [3] was “inactive” and the Potency [4] was “inactive”. For the same molecule, the Potency [5] was “inactive”, the Potency [6] was “inactive” and the outcome [7] was “inactive”. The Potency [8] was “inactive”.
For `CC(C(=O)O)c1cccc(C(=O)c2ccccc2)c1` (stereo not drawn), the Potency [10] was “inactive”, the Potency [3] was “inactive” and the Potency [4] was “inactive”. For the same molecule, the Potency [5] was “inactive”, the Potency [6] was “inactive” and the outcome [7] was “inactive”. For the same molecule, the Potency [8] was “inactive”.
For `Nc1ccc(Nc2ccccc2)cc1`, the Potency [1] was “inactive”, the Potency [9] was “inactive” and the Potency [2] was “inactive”. The Potency [3] was “inactive”, the Potency [4] was 1.35 µM (active) and inactive and the Potency [5] was “inactive”. The Potency [6] was “inactive”, the outcome [7] was “inactive” and the Potency [8] was “inactive”.
For `S=C(NC1CCCCC1)NC1CCCCC1`, the Potency [1] was “inactive”, the Potency [2] was “inactive” and the Potency [3] was “inactive”. The Potency [4] was 53.4 µM (active) and 54.5 µM (active), the Potency [5] was “inactive” and the Potency [6] was “inactive”. For the same molecule, the outcome [7] was “inactive” and the Potency [8] was “inactive”.
In the case of `COc1cc([C@@H]2c3cc4c(cc3[C@H](O)[C@H]3COC(=O)[C@H]23)OCO4)cc(OC)c1OC`, the Potency [9] is reported as “inactive”, the Potency [2] is reported as “inactive” and the Potency [3] is reported as “inactive”. The Potency [4] was 150 nM (active) and 76.9 nM (active), the Potency [5] was “inactive” and the Potency [6] was “inactive”. The outcome [7] was “inactive” and the Potency [8] was “inactive”.
For `Oc1ccc(O)cc1`, the Potency [1] was “inactive”, the Potency [2] was “inactive” and the Potency [3] was “inactive”. For the same molecule, the Potency [4] was “inactive”, the Potency [5] was “inactive” and the Potency [6] was “inactive”. For the same molecule, the outcome [7] was “inactive” and the Potency [8] was “inactive”.
With `O=c1oc(=O)c2cc3c(=O)oc(=O)c3cc12` the Potency [1] was “inactive”, the Potency [2] was “inactive” and the Potency [3] was “inactive”. The Potency [4] was “inactive”, the Potency [5] was “inactive” and the Potency [6] was “inactive”. The outcome [7] was “inactive” and the Potency [8] was “inactive”.
For `CC(=O)O[C@]1(C(C)=O)CC[C@H]2[C@@H]3C=C(Cl)C4=CC(=O)[C@@H]5C[C@@H]5[C@]4(C)[C@H]3CC[C@@]21C`, the Potency [9] was “inactive”, the Potency [2] was “inactive” and the Potency [4] was 30.6 µM (active). The Potency [5] was “inactive”, the Potency [6] was “inactive” and the outcome [7] was “inactive”. The Potency [8] was “inactive”.
With `c1ccc2sc(SSN3CCOCC3)nc2c1` the Potency [1] was “inactive”, the Potency [9] was “inactive” and the Potency [2] was “inactive”. The Potency [3] was “inactive”, the Potency [4] was 34.3 µM (active) and 27.3 µM (active) and the Potency [5] was “inactive”. For the same molecule, the Potency [6] was “inactive”, the outcome [7] was “inactive” and the Potency [8] was “inactive”.
For `c1ccc(Nc2ccccc2)cc1`, the Potency [1] was “inactive”, the Potency [2] was “inactive” and the Potency [3] was “inactive”. For the same molecule, the Potency [4] was 61.1 µM (active) and 19.3 µM (active), the Potency [5] was “inactive” and the Potency [6] was “inactive”. The outcome [7] was “inactive” and the Potency [8] was “inactive”.
With `O=[N+]([O-])c1ccc2c(c1)Cc1ccccc1-2` the Potency [1] was “inactive”, the Potency [9] was “inactive” and the Potency [2] was “inactive”. For the same molecule, the Potency [5] was “inactive”, the Potency [6] was “inactive” and the outcome [7] was “inactive”. For the same molecule, the Potency [8] was “inactive”.
With `CCC(C)c1ccccc1O` (stereo not drawn) the Potency [1] was “inactive”, the Potency [9] was “inactive” and the Potency [2] was “inactive”. For the same molecule, the Potency [3] was “inactive”, the Potency [4] was 54.1 µM (active) and 30.6 µM (active) and the Potency [5] was “inactive”. The Potency [6] was “inactive”, the outcome [7] was “inactive” and the Potency [8] was “inactive”.
For `CC(C)OC(=O)C(C)(C)Oc1ccc(C(=O)c2ccc(Cl)cc2)cc1`, the Potency [1] was “inactive”, the Potency [2] was “inactive” and the Potency [4] was “inactive”. For the same molecule, the Potency [5] was “inactive”, the Potency [6] was “inactive” and the outcome [7] was “inactive”. For the same molecule, the Potency [8] was “inactive”.
For `Cc1ccc2c(n1)Oc1ccc(C(C)C(=O)OCC(=O)N(C)C)cc1C2` (stereo not drawn), the Potency [9] was “inactive”, the Potency [2] was “inactive” and the Potency [3] was “inactive”. For the same molecule, the Potency [5] was “inactive”, the Potency [6] was “inactive” and the outcome [7] was “inactive”. The Potency [8] was “inactive”.
With `COC(=O)C1=C(C)NC(C)=C(C(=O)OCCN(C)Cc2ccccc2)C1c1cccc([N+](=O)[O-])c1` (stereo not drawn) the Potency [1] was “inactive”, the Potency [4] was 18.8 µM (active) and the Potency [5] was “inactive”. For the same molecule, the Potency [6] was “inactive”, the outcome [7] was “inactive” and the Potency [8] was “inactive”.
For `CCCCCCCCCC(=O)OC`, the Potency [1] was “inactive”, the Potency [9] was “inactive” and the Potency [2] was “inactive”. The Potency [3] was “inactive”, the Potency [4] was “inactive” and the Potency [5] was “inactive”. For the same molecule, the Potency [6] was “inactive”, the outcome [7] was “inactive” and the Potency [8] was “inactive”.
In the case of `CCCCC(CC)COCC1CO1` (stereo not drawn), the Potency [1] is reported as “inactive”, the Potency [9] is reported as “inactive” and the Potency [2] is reported as “inactive”. The Potency [3] was “inactive”, the Potency [4] was “inactive” and the Potency [5] was “inactive”. The Potency [6] was “inactive”, the outcome [7] was “inactive” and the Potency [8] was “inactive”.
With `O=C(COc1ccc(Cl)cc1)N1CCN(Cc2ccc3c(c2)OCO3)CC1` the Potency [1] was “inactive”, the Potency [9] was “inactive” and the Potency [2] was “inactive”. The Potency [3] was “inactive”, the Potency [4] was “inactive” and the Potency [5] was “inactive”. For the same molecule, the Potency [6] was “inactive”, the outcome [7] was “inactive” and the Potency [8] was “inactive”.
With `c1ccc2cc(Nc3ccc(Nc4ccc5ccccc5c4)cc3)ccc2c1` the Potency [1] was “inactive”, the Potency [2] was “inactive” and the Potency [3] was “inactive”. For the same molecule, the Potency [4] was “inactive”, the Potency [5] was “inactive” and the Potency [6] was “inactive”. The outcome [7] was “inactive” and the Potency [8] was “inactive”.
With `CCCC(=O)O` the Potency [1] was “inactive”, the Potency [9] was “inactive” and the Potency [2] was “inactive”. The Potency [3] was “inactive”, the Potency [4] was “inactive” and the Potency [5] was “inactive”. For the same molecule, the Potency [6] was “inactive”, the outcome [7] was “inactive” and the Potency [8] was “inactive”.
